How the values were obtained:
Conditions in all cases: concentration: 1 μM, replicates: in singlicate; n = 1
PLK2 = tested on: PLK2
PLK3 = tested on: PLK3
PLK4 = tested on: PLK4
PRKCD = tested on: PRKCD
PRKCE = tested on: PRKCE
PRKCH = tested on: PRKCH
PRKCI = tested on: PRKCI
PRKCQ = tested on: PRKCQ
PRKD1 = tested on: PRKD1
PRKD2 = tested on: PRKD2
PRKD3 = tested on: PRKD3
PRKG1 = tested on: PRKG1
PRKG2 = tested on: PRKG2
PRKR = tested on: T1, PRKR
T1 construct: gene EIF2AK2

PRKX = tested on: PRKX
PRP4 = tested on: PRP4
PYK2 = tested on: T2, PYK2
T2 construct: gene PTK2B

QSK = tested on: QSK
RAF1 = tested on: RAF1
RET = tested on: RET
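Also: KINOMEscan kinase panel screen.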

Structure (SMILES)	%Inh (PLK2) [%]	%Inh (PLK3) [%]	%Inh (PLK4) [%]	%Inh (PRKCD) [%]	%Inh (PRKCE) [%]	%Inh (PRKCH) [%]	%Inh (PRKCI) [%]	%Inh (PRKCQ) [%]	%Inh (PRKD1) [%]	%Inh (PRKD2) [%]	%Inh (PRKD3) [%]	%Inh (PRKG1) [%]	%Inh (PRKG2) [%]	%Inh (PRKR) [%]	%Inh (PRKX) [%]	%Inh (PRP4) [%]	%Inh (PYK2) [%]	%Inh (QSK) [%]	%Inh (RAF1) [%]	%Inh (RET) [%]
Cc1ccc(O)cc1Nc1ccnc2cc(-c3ccc(CN4CCCCC4)o3)ccc12 [GW557777]	13	0	0	0	0	0	0	0	96.5	97.8	95.1	0	0	1	0	0	5	41	7	100
Cc1ccc(C)c(NC(=O)Nc2ccc(C)c(-c3ccc(C(=O)Nc4ccncc4)cc3)c2)c1 [GSK1398473]	0	0	0	0	4	10	0	32	8	3	38	31	0	14	20	0	0	8	89	23
COC(=O)Nc1nc2cc(Oc3ccc(NC(=O)Nc4cccc(SC)c4)cc3)ccc2[nH]1.Cl [GW697999]	0	0	0	1	11	4	0	0	3	10	18	1	17	0	24	28	0	0	92.6	99.8
N#Cc1cnc2cc(-c3cnc(CNCCN4CCOCC4)s3)ccc2c1Nc1ccc(Oc2ccccc2)cc1 [GW664114]	0	0	2	0	0	96.3	5	0	0	18	9	0	0	4	4	51	4	0	0	60
Cc1ccc(NC(=O)c2ccc(Cl)c(Cl)c2)cc1-c1ccc(C(=O)Nc2ccncc2)cc1 [GSK1398460]	0	0	8	0	10	22	0	15	15	0	23	13	0	7	17	0	13	0	78	38
Cl.N#CCc1ccc(Nc2nccc(Nc3ccc(Oc4ccccc4)cc3)n2)cc1 [GW639905]	0	0	1	0	6	0	4	0	0	0	53	0	0	0	10	16	8	1	6	38
CSc1ccc(NC2=C(c3ccc(Cl)cc3)C(=O)NC2=O)cc1 [SB-317658]	6	0	30	4	0	2	8	0	17	0	0	6	0	0	0	0	0	0	13	7
CN(C)c1ncnc2nc[nH]c12 [SKF-31736]	20	30	1	0	3	0	0	0	0	0	0	19	0	0	0	0	0	27	0	0
Cl.Cl.NCC(NC(=O)c1cc(-c2cccnc2)c(-c2ccnc3[nH]ccc23)s1)c1ccccc1 (centres unmarked) [GSK1323434]	35	0	0	95.4	82	88	47	75	1	12	34	45	68	0	56	29	10	13	12	28
N#CC1(c2cccc(C(=O)Nc3cccc(Oc4ccc5nc(NC(=O)C6CC6)sc5n4)c3)c2)CC1	5	21	0	5	9	0	18	40	40	0	0	16	0	7	0	21	0	18	100	100
CN(c1ccc(NC(=O)N2CCN(CCCN3CCOCC3)CC2)cc1)c1ccnc(Nc2ccc(CS(C)(=O)=O)cc2)n1.Cl [GW830899]	0	0	39	23	0	0	43	0	0	0	0	0	100	0	63	0	16	0	28	6
Cn1cc(-c2ccc3c(c2)CCN3C(=O)Cc2cc(F)cc(C(F)(F)F)c2)c2c(N)ncnc21 [GSK2635225]	3	0	0	18	1	0	0	17	0	14	18	0	16	15	6	16	0	10	11	35
CC(C)NCC(Cc1ccccc1)NC(=O)c1cc(Br)c(-c2ccnc3[nH]ccc23)s1.Cl.Cl (centres unmarked) [GSK1383281]	13	38	90.1	84	89	82	19	50	75	71	81	98.8	98.8	16	96.5	24	17	5	0	66
CC(C)c1nc(-c2ccc(F)c(NS(=O)(=O)c3c(F)cccc3F)c2)c(-c2ccnc(Nc3ccc(N4CCOCC4)nc3)n2)s1 [GSK1804250]	0	0	99.8	8	7	21	39	0	93.6	99.4	100	1	1	35	23	2	50	32	95.3	89
COc1ccc(NC(=O)c2ccoc2)cc1-c1ccc(C(=O)NCC2CC2)cc1 [GW810437]	34	28	8	9	41	0	6	0	0	0	0	0	0	0	0	0	7	12	0	0
CCn1c(-c2nonc2N)nc2c(-c3ccccc3)ncc(OCCCN)c21.O=C(O)C(F)(F)F.O=C(O)C(F)(F)F [GSK260205]	0	0	0	97.9	97.3	95.6	69	93	91.2	93.6	100	5	95.7	0	28	27	6	27	6	91.7
Cc1cccc(Nc2nc(NCCN)ncc2C(N)=O)c1 [GSK1292139]	0	0	10	26	44	22	2	7	85	87	100	9	0	3	35	41	66	20	3	14
CN(C)CCNS(=O)(=O)c1ccc(-c2ccnc3[nH]ccc23)cc1 [GSK977620]	0	0	1	83	88	82	21	62	0	10	11	95.4	97.4	0	68	0	20	8	1	2
O=C(Nc1c(F)cccc1F)c1cc(C(=O)c2ccccc2F)c[nH]1 [GSK1326180]	0	0	0	9	0	4	2	20	11	14	0	0	0	0	3	0	6	4	6	4
Cc1cc(-c2c(-c3ccc(F)cc3)ncn2CCCN2CCOCC2)nc(N)n1 [SB-222517]	11	25	15	28	0	0	27	0	0	0	0	0	0	16	0	0	10	23	0	13

Structure (SMILES)	%Inh (PLK2) [%]	%Inh (PLK3) [%]	%Inh (PLK4) [%]	%Inh (PRKCD) [%]	%Inh (PRKCE) [%]	%Inh (PRKCH) [%]	%Inh (PRKCI) [%]	%Inh (PRKCQ) [%]	%Inh (PRKD1) [%]	%Inh (PRKD2) [%]	%Inh (PRKD3) [%]	%Inh (PRKG1) [%]	%Inh (PRKG2) [%]	%Inh (PRKR) [%]	%Inh (PRKX) [%]	%Inh (PRP4) [%]	%Inh (PYK2) [%]	%Inh (QSK) [%]	%Inh (RAF1) [%]	%Inh (RET) [%]
O=C(O)C(F)(F)F.O=c1[nH]ccc2nc(N[C@@H]3CCNC3)nc(Nc3ccc4c(c3)S(=O)(=O)CC4)c12 [GSK2181306]	5	0	97.4	99.1	97.9	92.9	78	53	92.1	96.2	100	56	93.6	91.1	89	67	99.4	31	0	97.5
Fc1cc(Cl)ccc1Nc1ccnc2cc(-c3ccc(CN4CCOCC4)o3)ccc12 [GW560109]	0	0	81	0	5	3	22	31	0	2	19	25	0	0	24	44	5	70	11	99.8
Cl.Cl.NC(CNC(=O)c1cc(Br)c(-c2ccnc3[nH]ccc23)s1)c1ccccc1 (centres unmarked) [GSK1322949]	74	48	41	76	93.1	92.6	36	74	0	24	62	98.5	98.4	6	92.5	87	32	22	0	30
COc1cccc(-c2nc(-c3ccccc3)[nH]c2-c2ccncc2)c1 [SB-610250]	0	0	0	0	7	0	25	0	14	0	11	0	0	0	0	70	0	8	34	25
CN(C)CCOc1ccc(-c2cc(-c3ccc(Cl)c(O)c3)c(-c3ccncc3)[nH]2)cc1.Cl.Cl [SB-684387]	4	11	31	0	26	2	14	3	14	2	15	11	80	11	17	15	0	3	88	60
CC(=O)Nc1cn2nc(Oc3cccc(NC(=O)c4cccc(C(F)(F)F)c4)c3)ccc2n1	0	0	0	0	0	0	0	0	18	17	0	11	13	4	0	0	7	0	99.8	100
Cc1ccc(NC(=O)c2cccc(N3CCCCC3)c2)cc1-c1ccc(C(=O)NCC2CC2)cc1 [GSK1917008]	0	0	0	10	3	19	5	0	0	0	100	31	0	0	26	4	0	8	88	10
CC(C)c1nc(-c2cccc(NS(=O)(=O)c3c(F)cccc3F)c2)c(-c2ccnc(Nc3ccc(N4CCOCC4)nc3)n2)s1.Cl [GSK1723980]	0	0	100	0	0	2	20	27	93.9	99.4	100	0	0	29	7	0	25	82	99.4	99.6
COc1ccc(C2=C(Nc3cccc(O)c3)C(=O)NC2=O)cc1 [SB-390766]	0	0	13	0	49	0	18	0	0	4	0	0	0	0	0	49	0	12	96.2	25
CN(c1ccc(F)c(NC(=O)c2cccc(OC(C)(C)C#N)c2Cl)c1)c1ccc2nc(NC(=O)C3CC3)sc2n1	0	0	0	0	0	16	4	5	0	3	0	0	3	0	1	18	3	0	96.1	100
CNc1nccc(-c2ccc3c(N)n[nH]c3c2)n1 [GSK2206003]	0	0	0	27	15	25	17	9	19	20	35	25	76	8	53	32	12	0	0	80
COc1cccc(CC(=O)N2CCc3cc(-c4cn(C)c5ncnc(N)c45)ccc32)c1 [GSK2608899]	0	0	4	17	1	10	31	0	18	1	0	22	0	15	3	0	25	11	0	37
CS(=O)(=O)c1cccc(CNc2nc(Nc3ccc4c(c3)CCC(=O)N4)ncc2C(F)(F)F)c1	29	31	51	4	0	0	13	0	0	0	4	0	0	0	0	30	26	0	0	90.1
CN(c1ccc(NC(=O)Nc2cccc(Cl)c2)cc1)c1ccnc(N)n1.Cl [GW830707]	14	3	14	7	28	0	0	0	0	0	0	0	0	0	0	12	0	15	17	50
Cn1cc(-c2ccc3c(c2)CCN3C(=O)Cc2cc(F)cc(F)c2F)c2c(N)ncnc21 [GSK2634140]	0	0	0	0	0	17	0	20	100	0	0	0	0	2	16	21	12	0	18	5
Cc1nn2c(=O)cc(N3CCO[C@H](C)C3)nc2n1Cc1cccc(Cl)c1Cl [GSK2373693]	0	0	48	0	74	13	24	12	14	2	45	4	0	0	9	14	0	0	9	69
O=C(Nc1n[nH]c2cc(-c3cccs3)ccc12)C1CC1 [SB-731284]	9	28	29	17	11	0	0	0	0	0	7	8	22	0	0	7	0	44	9	0
O=C(Nc1n[nH]c2nc(-c3ccccc3O)ccc12)C1CC1 [SB-711880]	0	0	0	25	0	0	27	0	0	5	0	0	28	10	1	0	4	33	0	0
COc1ccc(C)c(Nc2ccnc(Nc3ccc(-c4cnc[nH]4)cc3)n2)c1.Cl [GW784041]	0	0	15	30	12	0	25	0	16	12	0	0	12	0	0	0	5	0	27	0
Cc1cc(-c2ccnc(Nc3cccc(C#N)c3)n2)cc(C)c1O [GSK1440913]	0	0	15	0	6	5	5	12	0	0	0	0	0	52	0	92.8	27	23	13	0
